Screening results as filed in PubChem BioAssay.
Most compounds without a hit are left out; they make up all but 1.2% or so of the library.
UCHL1 inh: inhibitors of human UCHL1 deubiquitinase; Ubiquitin carboxyl-terminal hydrolase isozyme L1 (Homo sapiens), P09936; purified UCHL1, Ub-rhodamine cleavage fluorescence; inhibition, % at 20 µM; 47,000 compounds, 0.2% hits; AID 1645859, 2021
USP7 inh: inhibitors of human USP7 deubiquitinase | Ubiquitin carboxyl-terminal hydrolase 7 (Homo sapiens), Q93009 | purified USP7, Ub-rhodamine cleavage fluorescence | inhibition, % at 20 µM | 47,000 compounds, 0.3% hits | AID 1645854, 2021
USP10 block: inhibitors of human USP10 deubiquitinase. 47,000 compounds, 1.1% hits. purified USP10, Ub-rhodamine fluorescence, 60 min. inhibition, % at 20 µM
Target sequence (Q14694 whole entry, looked up): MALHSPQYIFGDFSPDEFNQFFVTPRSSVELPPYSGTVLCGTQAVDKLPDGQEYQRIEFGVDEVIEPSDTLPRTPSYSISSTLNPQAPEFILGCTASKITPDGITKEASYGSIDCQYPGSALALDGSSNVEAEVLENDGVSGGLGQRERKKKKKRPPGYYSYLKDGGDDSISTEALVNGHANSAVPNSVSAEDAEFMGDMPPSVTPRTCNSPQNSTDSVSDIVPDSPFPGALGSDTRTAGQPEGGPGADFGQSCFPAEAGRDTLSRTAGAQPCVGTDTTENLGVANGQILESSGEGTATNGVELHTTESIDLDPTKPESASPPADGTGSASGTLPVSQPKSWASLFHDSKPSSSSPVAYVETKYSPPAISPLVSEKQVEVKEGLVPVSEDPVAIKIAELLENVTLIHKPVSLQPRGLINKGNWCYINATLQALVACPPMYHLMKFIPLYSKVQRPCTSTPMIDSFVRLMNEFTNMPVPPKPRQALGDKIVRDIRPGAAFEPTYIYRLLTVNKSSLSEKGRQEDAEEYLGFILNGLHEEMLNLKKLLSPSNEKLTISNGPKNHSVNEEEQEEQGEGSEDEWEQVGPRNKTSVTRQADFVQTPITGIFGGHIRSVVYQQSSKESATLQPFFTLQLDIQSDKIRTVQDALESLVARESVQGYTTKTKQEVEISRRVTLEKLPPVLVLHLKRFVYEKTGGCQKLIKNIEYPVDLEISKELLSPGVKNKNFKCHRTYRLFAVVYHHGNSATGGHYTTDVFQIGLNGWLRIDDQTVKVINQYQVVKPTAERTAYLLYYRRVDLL
Each line names hits and unclear results; the compound was inactive in the other large screens. Cut-off read from the data, not from the text of the source: active = inhibition above about 30%; inactive = the rest.

O=C(CSc1nnc2c3ccccc3nc(-c3ccco3)n12)N1CCCc2ccccc21	USP10 block 48
O=C(CCn1cnc2ccccc2c1=O)Nc1ccc(Cl)cc1	none
COc1cc(/C=C2\Oc3cc(OCC=C(C)C)ccc3C2=O)cc(OC)c1OC	none
COc1ccc(N(CC(=O)Nc2cccc(F)c2)S(=O)(=O)c2ccc(OC)c(OC)c2)cc1	none
O=C(Cc1coc2cc3c(cc12)CCC3)NC(Cc1ccccc1)c1nc2ccccc2[nH]1 (stereo unspecified)	none
CC(C)=CCC/C(C)=C/COc1ccc(/C=C2\C(=O)N(O)[C@@H](C)C(=O)N2O)cc1	USP10 block 38
Cc1ccccc1C(=O)Nc1ccc(NC(=O)CN2CCOCC2)cc1	none
C[C@@]12c3ccc4c(c3C(=O)c3occ(c31)C(O)C[C@H]2O)CCC4=O (stereo partly specified)	none
Cc1cc(C(=O)NCc2ccco2)n(-c2ccccc2)n1	none
COC(=O)c1cccc2nc3c(C(C)O)cccc3nc12 (stereo unspecified)	none
Cc1noc(-c2ccc(-n3ncc(C(=O)NCc4ccccc4F)c3C)nc2)n1	none
Cc1occc1-c1nnc(SCC(=O)Nc2ccc3[nH]c(=O)[nH]c3c2)n1C	none
COc1cccc(CNC(=O)CSc2nc(-c3ccco3)nc3cc(=O)[nH]n23)c1	none
CCn1c(=O)n(CC(=O)c2ccc(Cl)cc2)c2c(C(N)=O)nc(-c3ccco3)nc21	USP7 inh 40
O=C(O)c1c(CNC2CCCCC2)c2ccccc2n1Cc1cccc(F)c1	none
COc1ccc(OC)c(/C=C/C(=O)OCC(=O)N(c2ccccc2)C(C)C)c1	none
COc1ccccc1NC(=O)C1CN(c2nc3ccccc3s2)C1	none
COC(=O)c1ccc(NC(=O)/C=C/c2ccc(F)cc2)cc1	USP10 block 44 (no result: USP7 inh)
Oc1cccc2c(-c3ccc(O)c4c(O)cccc34)ccc(O)c12	UCHL1 inh 78, USP10 block 71
CN1C(=O)[C@H]2CN(c3ncccn3)C[C@H]2C12CCN(C(=O)NCCc1ccccc1)CC2	none
COc1ccc(NC(=O)c2nnn(-c3ccccc3C)c2C)cc1OC	none
O=C(COc1ccc(N2CC(C(=O)NCc3ccc4c(c3)OCO4)CC2=O)cc1)Nc1ccc(Cl)cc1 (stereo unspecified)	USP10 block 38
Cc1nc(C2CCCNC2)nc2c1CC(=O)N2CCc1ccccc1F (stereo unspecified)	none
COc1ccc(S(=O)(=O)N(C)C)cc1NC(=O)COC(=O)c1ccccc1	none
COc1ccc(O)c(C(=O)c2cc(C#N)c(=O)n(-c3cccc(C(F)(F)F)c3)c2)c1	none
O=C(COC(=O)C(Cc1c[nH]c2ccccc12)NC(=O)c1ccccc1Cl)c1ccc([N+](=O)[O-])cc1 (stereo unspecified)	none
CSCCC(NC(=O)c1ccccc1)c1nc2ccccc2n1CC(=O)Nc1ccccc1 (stereo unspecified)	USP10 block 41
O=C1CC(C(=O)Nc2ccccc2)n2nc(-c3ccccc3)cc2N1 (stereo unspecified)	none
COC(=O)C1(Cc2ccc(O)cc2)OC(=O)C(O)=C1c1ccc(O)cc1 (stereo unspecified)	UCHL1 inh 37
COc1ccc(Cc2nnc(NC(C)c3ccccc3)[nH]c2=O)cc1 (stereo unspecified)	USP10 block 31
COc1ccc(C2/C(=C(\O)c3ccccc3)C(=O)C(=O)N2c2cccc(C(F)(F)F)c2)cc1 (stereo unspecified)	USP10 block 30
O=C(Nc1ccc(F)cc1F)NC1CCN(c2ccccc2)C1=O (stereo unspecified)	none
COC(=O)c1cc(NC(=O)/C=C/c2ccc(C(C)C)cc2)ccc1N1CCOCC1	none
CC(=O)NCCc1ccc(O)cc1	none
CCc1nccn1Cc1nc(-c2ccc(Cl)cc2)no1	none
O=S1(=O)[C@@H]2CCN(Cc3cccnc3)CC[C@@H]2CN1CCc1ccccc1	none
COc1cc2c(cc1OC)CN(C(=O)CCS(=O)(=O)c1ccc(Cl)cc1)CC2	none
COc1ccc(/C=C/C(=O)Nc2nc3n(n2)C(c2ccccc2)CC(=O)N3)cc1 (stereo unspecified)	none
